From PubChem BioAssay (EPA / NIEHS)
Where “and” joins values, the source holds several entries; their conditions need not be identical. Equal entries are not always repeated. Results filed as inconclusive are left out. Some compounds were tested as several samples or in several runs, with calls that do not always agree. Calls of active or inactive are those of the source. Rule for the calls, unless noted: active = hit-call score of the fitted dose curve at least 0.9, where 1 is the maximum; inactive = score below 0.9.

Key:
[1] = target: Nuclear respiratory factor 1 (Homo sapiens) (UniProt Q16656); experiment: ATG_NRF1_CIS: Attagene CIS-FACTORIAL HepG2 Assay for human Nuclear Respiratory Factor 1 (NRF1) Orphan Gene (AID 2282987); settings: HepG2 NRF1 cis-element reporter, Attagene multiplex; actives raise or lower the signal
In short: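 Endogenous NRF1-driven reporter transcription in transfected HepG2 cells after 24 h treatment. Readout: RT-PCR products, 6-FAM labelled and resolved by capillary electrophoresis; changes fitted both directions relative to DMSO.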

[2] = ATG_NFI_CIS: Attagene CIS-FACTORIAL HepG2 Assay for human Nuclear Factor I (NFI) (AID 2282989); settings: HepG2 cis-regulatory reporter, NFI response element transcription; actives raise or lower the signal
In short: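 Reporter transcription driven by endogenous transcription factors in HepG2 cells; 24 h treatment. Quantitation by labelled RT-PCR fragments on capillary electrophoresis, gain- or loss-of-signal relative to DMSO.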

[3] = target: Myc proto-oncogene protein (Homo sapiens) (UniProt P01106); experiment: ATG_Myc_CIS: Attagene CIS-FACTORIAL HepG2 Assay for human Myelocytomatosis (Myc) Proto-Oncogene Transcription Factor (AID 2282990); settings: HepG2, Attagene cis-reporter transcription factor activity; actives raise or lower the signal
In short: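 Multiplexed cis-reporter transcription in HepG2 cells after 24 h chemical treatment. Reporter mRNA measured by RT-PCR and capillary electrophoresis fluorescence; activity fitted bidirectionally against DMSO control.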

[4] = ATG_NF_kB_CIS: Attagene CIS-FACTORIAL HepG2 Assay for human Nuclear Factor Kappa B (NF-kB) (AID 2282991); settings: HepG2 Attagene cis-factorial NF-kB reporter mRNA; actives raise or lower the signal
In short: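 Readout is reporter transcript level, gain or loss versus DMSO, measured 24 h post-dose via RT-PCR, fluorescent labelling and capillary electrophoresis. Human HepG2 liver cells carried transiently transfected CIS reporter constructs reflecting endogenous factors.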

[5] = ATG_NRF2_ARE_CIS: Attagene CIS-FACTORIAL HepG2 Assay for human Nuclear Factor Erythroid 2 Related Factor 2 (NFR2) response to Antioxidant Response Elements (ARE) (AID 2282992); settings: HepG2 Attagene ARE/NRF2 reporter, transcription factor activity; actives raise or lower the signal
In short: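 HepG2 cells transiently transfected with multiplexed cis-element reporter constructs, 24 h after chemical dosing; reporter mRNA quantified by RT-PCR, fluorescent primer extension, HpaI digestion and capillary electrophoresis. Bidirectional fit relative to DMSO.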

[6] = ATG_Oct_MLP_CIS: Attagene CIS-FACTORIAL HepG2 Assay for human Octamer-Binding Transcription Factor (Oct) (AID 2282993); settings: HepG2 Attagene cis-factorial Oct reporter, mRNA; actives raise or lower the signal
In short: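 Transfected HepG2 cells, 24 h treatment. Reporter mRNA quantified by RT-PCR–capillary electrophoresis; bidirectional fitting against DMSO.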

[7] = target: Cellular tumor antigen p53 (Homo sapiens) (UniProt P04637); experiment: ATG_p53_CIS: Attagene CIS-FACTORIAL HepG2 Assay for human p53 Transcription Factor (AID 2282994); settings: HepG2 p53 cis-element reporter, Attagene mRNA; actives raise or lower the signal
In short: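 HepG2 cells transiently transfected with cis-regulated multiple reporter transcription units, dosed 24 h. Reporter mRNA measured by RT-PCR, 6-FAM primer extension, HpaI digestion and capillary electrophoresis; bidirectional fit relative to DMSO.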

[8] = BSK_3C_TissueFactor: BioMAP Diversity Plus: 3C Assay for Tissue Factor Biomarker Activity (AID 2282997); settings: BioMAP 3C HUVEC, tissue factor biomarker readout; actives raise or lower the signal
In short: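 Primary human umbilical vein endothelial cells in the 3C system were exposed to test chemical for 24 h, then Tissue Factor measured by ELISA. Activity was fitted bidirectionally against DMSO as negative control and baseline.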

[9] = BSK_3C_uPAR: BioMAP Diversity Plus: 3C Assay for Urokinase-type plasminogen activator receptor (uPAR) Biomarker Activity (AID 2282998); settings: BioMAP 3C HUVEC, uPAR biomarker ELISA; actives raise or lower the signal
In short: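 Readout: ELISA for surface uPAR. System: human umbilical vein endothelial primary cells, 24 h after chemical exposure. Analysis: bidirectional fit, DMSO baseline.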

[10] = BSK_3C_VCAM1: BioMAP Diversity Plus: 3C Assay for Vascular cell adhesion molecule 1 (VCAM1) Biomarker Activity (AID 2282999); settings: BioMAP 3C HUVEC, VCAM1 ELISA, cytokine-stimulated; actives raise or lower the signal
In short: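 Human umbilical vein endothelial cells were dosed with compound for 24 h, after which cell-surface VCAM-1 was quantified by ELISA. Bidirectional curve fitting used DMSO as negative control and activity baseline.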

[11] = BSK_4H_Eotaxin3: BioMAP Diversity Plus: 4H Assay for Eotaxin 3 Biomarker Activity (AID 2283000); settings: primary human endothelial cells (HUVEC); actives raise or lower the signal
In short: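 HUVEC, 24 h post-dose, ELISA for Eotaxin-3/CCL26. Gain or loss of signal fitted bidirectionally vs DMSO baseline.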

[12] = target: human Peroxisome Proliferator-activated Receptor alpha (PPARa), PPARA (gene 5465) (UniProt Q07869); experiment: ATG_PPARa_TRANS: Attagene TRANS-FACTORIAL HepG2 Assay for human Peroxisome Proliferator-activated Receptor alpha (PPARa) (AID 2283001; active = hit-call score of the fitted dose curve at least 0.9, where 1 is the maximum;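 for AC50: potency for gain of reporter signal over DMSO so agonist or activator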)
In short: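 Gain-of-signal endpoint: reporter mRNA induction relative to DMSO, detected by fluorescent RT-PCR and capillary electrophoresis. HepG2 cells transiently carried GAL4-UAS-driven reporter units plus NR-Gal4 fusion; exposure lasted 24 h.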

[13] = target: human Peroxisome Proliferator-activated Receptor delta (PPARd), PPARD (gene 5467) (UniProt Q03181); experiment: ATG_PPARd_TRANS: Attagene TRANS-FACTORIAL HepG2 Assay for human Peroxisome Proliferator-activated Receptor delta (PPARd) (AID 2283002; active = hit-call score of the fitted dose curve at least 0.9, where 1 is the maximum)
In short: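 Multiplexed trans-activation format: HepG2 liver cells expressing exogenous NR-Gal4 chimeras and GAL4-UAS reporters were exposed for 24 h. Reporter mRNA was detected by RT-PCR with capillary electrophoresis fluorescence; activity fitted as gain of signal relative to DMSO.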

[14] = target: human Retinoic Acid Receptor beta (RARb), RARB (gene 5915) (UniProt P10826); experiment: ATG_RARb_TRANS: Attagene TRANS-FACTORIAL HepG2 Assay for human Retinoic Acid Receptor beta (AID 2283004; active = hit-call score of the fitted dose curve at least 0.9, where 1 is the maximum)
In short: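 HepG2 cells transiently transfected with multiplexed GAL4-UAS reporter units expressing chimeric NR–Gal4 fusions; 24 h compound exposure. Reporter mRNA quantified by RT-PCR, 6-FAM labelling, HpaI digestion and capillary electrophoresis; gain-of-signal fitted against DMSO baseline.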

[15] = target: Retinoic acid receptor alpha (Homo sapiens) (UniProt P10276); experiment: ATG_RARa_TRANS: Attagene TRANS-FACTORIAL HepG2 Assay for human Retinoic Acid Receptor alpha (RARa) (AID 2283005; active = hit-call score of the fitted dose curve at least 0.9, where 1 is the maximum)
In short: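 HepG2 cells transiently transfected with multiple reporter units expressing chimeric RARα-GAL4 fusion, with GAL4-UAS-driven reporters. After 24 h compound exposure, reporter mRNA induction quantified by RT-PCR and capillary electrophoresis with fluorescent labeling; gain-of-signal fitted relative to DMSO control.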

[16] = BSK_3C_Proliferation: Cell Proliferation Assessment in the BioMAP Diversity Plus: 3C Assay (AID 2283006); settings: primary human endothelial cells (HUVEC);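 for AC50: potency may reflect either rise or fall in cell number versus DMSO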
In short: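 Read-out is total protein by SRB absorbance at 560 nm, taken as a proxy for relative cell number. Primary human umbilical vein endothelium cultured below confluence was dosed for 48 h, TCA-fixed and SRB-stained; curves were fitted bidirectionally versus DMSO.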

[17] = target: Peroxisome proliferator-activated receptor gamma (Homo sapiens) (UniProt P37231); experiment: ATG_PPARg_TRANS: Attagene TRANS-FACTORIAL HepG2 Assay for human Peroxisome Proliferator-activated Receptor-gamma (PPARg) (AID 2283007; active = hit-call score of the fitted dose curve at least 0.9, where 1 is the maximum)
In short: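 After 24 h of chemical exposure, transfected HepG2 cells carrying PPARγ-Gal4 chimera reporter constructs are lysed for RNA. Reporter transcripts are measured by RT-PCR and capillary electrophoresis with fluorescent labelling, and gain of signal is fitted versus DMSO.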

[18] = target: Nuclear receptor subfamily 1 group I member 2 (Homo sapiens) (UniProt O75469); experiment: ATG_PXR_TRANS: Attagene TRANS-FACTORIAL HepG2 Assay for human Pregnane X Receptor (PXR) (AID 2283008; active = hit-call score of the fitted dose curve at least 0.9, where 1 is the maximum)
In short: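 HepG2 cells transiently transfected with GAL4-UAS reporter units and PXR-Gal4 chimera, exposed 24 h. Reporter mRNA quantified by RT-PCR, fluorescent labelling, HpaI digestion and capillary electrophoresis; gain of signal vs DMSO.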

[19] = target: human Retinoic Acid Receptor gamma (RARg), RARG (gene 5916) (UniProt P13631); experiment: ATG_RARg_TRANS: Attagene TRANS-FACTORIAL HepG2 Assay for human Retinoic Acid Receptor gamma (RARg) (AID 2283009; active = hit-call score of the fitted dose curve at least 0.9, where 1 is the maximum)
In short: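 Transient transfection of HepG2 with multi-reporter constructs, then 24 h chemical treatment. Total RNA isolated, reverse-transcribed, PCR-amplified, fluorescently labelled and resolved by capillary electrophoresis; activity scored as mRNA induction versus DMSO.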

[20] = read-out: Intercellular Adhesion Molecule 1 (ICAM1), ICAM1 (gene 3383); experiment: BSK_3C_ICAM1: BioMAP Diversity Plus: 3C Assay for Intercellular Adhesion Molecule 1 (ICAM1) Biomarker Activity (AID 2283003); settings: primary human endothelial cells (HUVEC); actives raise or lower the signal
In short: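 ICAM-1 levels measured by ELISA after HUVEC cultures in the 3C system had been dosed for 24 h. Gain or loss of signal relative to DMSO was fitted in both directions.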

Measured: AC50

Retinoic acid receptor alpha (Homo sapiens), sequence (P10276 whole entry, looked up, the tested form may be a part): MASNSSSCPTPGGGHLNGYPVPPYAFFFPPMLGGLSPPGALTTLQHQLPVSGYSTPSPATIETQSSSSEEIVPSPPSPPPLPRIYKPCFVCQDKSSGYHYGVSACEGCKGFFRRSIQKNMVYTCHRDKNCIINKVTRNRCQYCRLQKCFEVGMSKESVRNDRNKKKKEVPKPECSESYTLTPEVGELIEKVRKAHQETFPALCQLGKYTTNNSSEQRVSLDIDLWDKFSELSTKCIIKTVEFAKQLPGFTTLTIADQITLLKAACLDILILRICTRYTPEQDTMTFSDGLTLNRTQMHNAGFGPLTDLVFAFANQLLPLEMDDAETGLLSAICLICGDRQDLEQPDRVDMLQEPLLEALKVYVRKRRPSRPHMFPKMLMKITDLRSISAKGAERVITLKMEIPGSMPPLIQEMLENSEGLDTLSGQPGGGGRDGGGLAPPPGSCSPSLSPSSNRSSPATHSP
Myc proto-oncogene protein (Homo sapiens), sequence (P01106 whole entry, looked up): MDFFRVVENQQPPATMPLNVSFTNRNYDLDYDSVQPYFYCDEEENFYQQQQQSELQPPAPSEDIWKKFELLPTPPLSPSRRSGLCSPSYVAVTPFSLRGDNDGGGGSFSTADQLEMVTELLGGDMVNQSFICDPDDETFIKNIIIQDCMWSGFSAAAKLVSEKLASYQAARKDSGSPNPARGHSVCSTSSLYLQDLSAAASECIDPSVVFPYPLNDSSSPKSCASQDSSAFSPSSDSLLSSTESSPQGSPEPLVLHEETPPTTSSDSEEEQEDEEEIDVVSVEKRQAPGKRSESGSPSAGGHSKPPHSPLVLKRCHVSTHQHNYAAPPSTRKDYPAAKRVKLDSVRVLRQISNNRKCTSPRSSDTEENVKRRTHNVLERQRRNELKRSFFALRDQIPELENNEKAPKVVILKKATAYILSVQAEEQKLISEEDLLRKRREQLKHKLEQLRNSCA
Nuclear respiratory factor 1 (Homo sapiens), sequence (Q16656 whole entry, looked up): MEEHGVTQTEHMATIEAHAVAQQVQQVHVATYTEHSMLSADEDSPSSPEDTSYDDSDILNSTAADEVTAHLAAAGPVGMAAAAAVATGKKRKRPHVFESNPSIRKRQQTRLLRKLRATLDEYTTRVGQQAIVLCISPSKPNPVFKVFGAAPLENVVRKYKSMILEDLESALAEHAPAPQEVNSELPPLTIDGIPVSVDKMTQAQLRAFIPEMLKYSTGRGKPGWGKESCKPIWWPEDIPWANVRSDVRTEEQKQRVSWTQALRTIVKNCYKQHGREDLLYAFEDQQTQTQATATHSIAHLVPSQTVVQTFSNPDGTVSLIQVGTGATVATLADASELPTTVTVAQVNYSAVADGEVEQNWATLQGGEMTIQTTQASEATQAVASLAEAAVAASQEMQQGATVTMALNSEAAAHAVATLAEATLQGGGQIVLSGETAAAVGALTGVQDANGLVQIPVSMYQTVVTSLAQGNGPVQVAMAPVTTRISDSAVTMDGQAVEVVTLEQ
Nuclear receptor subfamily 1 group I member 2 (Homo sapiens), sequence (O75469 whole entry, looked up, the tested form may be a part): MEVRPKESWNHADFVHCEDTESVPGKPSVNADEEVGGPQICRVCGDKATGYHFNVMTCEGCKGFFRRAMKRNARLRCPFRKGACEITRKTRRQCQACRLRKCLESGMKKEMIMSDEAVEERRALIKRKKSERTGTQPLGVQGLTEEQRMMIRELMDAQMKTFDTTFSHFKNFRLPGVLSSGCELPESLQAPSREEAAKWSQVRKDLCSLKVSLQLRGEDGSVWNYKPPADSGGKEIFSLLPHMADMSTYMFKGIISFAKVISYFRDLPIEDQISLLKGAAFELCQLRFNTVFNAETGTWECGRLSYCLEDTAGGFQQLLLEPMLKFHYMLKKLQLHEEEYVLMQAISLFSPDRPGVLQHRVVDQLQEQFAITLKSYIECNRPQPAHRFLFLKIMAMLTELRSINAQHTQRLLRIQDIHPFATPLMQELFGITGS
Cellular tumor antigen p53 (Homo sapiens), sequence (P04637 whole entry, looked up): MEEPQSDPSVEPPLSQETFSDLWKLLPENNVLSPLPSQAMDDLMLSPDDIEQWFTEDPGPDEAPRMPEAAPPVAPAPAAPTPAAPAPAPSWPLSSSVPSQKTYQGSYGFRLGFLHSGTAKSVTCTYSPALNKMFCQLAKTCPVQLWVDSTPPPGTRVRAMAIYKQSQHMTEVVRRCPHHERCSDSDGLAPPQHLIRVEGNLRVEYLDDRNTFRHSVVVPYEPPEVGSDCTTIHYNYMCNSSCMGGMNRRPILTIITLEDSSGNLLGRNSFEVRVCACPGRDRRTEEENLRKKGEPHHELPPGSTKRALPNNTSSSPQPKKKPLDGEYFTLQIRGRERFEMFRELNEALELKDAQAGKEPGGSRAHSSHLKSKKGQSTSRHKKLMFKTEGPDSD
human Peroxisome Proliferator-activated Receptor alpha (PPARa), PPARA (gene 5465), sequence (Q07869 whole entry, looked up, the tested form may be a part): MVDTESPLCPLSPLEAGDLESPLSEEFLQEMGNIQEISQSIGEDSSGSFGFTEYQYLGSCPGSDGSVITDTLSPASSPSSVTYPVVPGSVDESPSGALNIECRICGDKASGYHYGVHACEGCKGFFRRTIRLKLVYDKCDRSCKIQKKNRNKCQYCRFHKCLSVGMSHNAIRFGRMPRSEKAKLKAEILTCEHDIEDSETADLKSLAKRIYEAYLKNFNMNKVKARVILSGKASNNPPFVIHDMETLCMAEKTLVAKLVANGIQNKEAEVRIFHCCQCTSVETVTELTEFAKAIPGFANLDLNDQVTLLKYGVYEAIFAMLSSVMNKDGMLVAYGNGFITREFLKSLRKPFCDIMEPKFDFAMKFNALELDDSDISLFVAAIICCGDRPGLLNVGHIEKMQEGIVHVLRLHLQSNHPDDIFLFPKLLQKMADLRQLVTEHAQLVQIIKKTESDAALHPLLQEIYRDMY
human Retinoic Acid Receptor beta (RARb), RARB (gene 5915), sequence (P10826 whole entry, looked up, the tested form may be a part): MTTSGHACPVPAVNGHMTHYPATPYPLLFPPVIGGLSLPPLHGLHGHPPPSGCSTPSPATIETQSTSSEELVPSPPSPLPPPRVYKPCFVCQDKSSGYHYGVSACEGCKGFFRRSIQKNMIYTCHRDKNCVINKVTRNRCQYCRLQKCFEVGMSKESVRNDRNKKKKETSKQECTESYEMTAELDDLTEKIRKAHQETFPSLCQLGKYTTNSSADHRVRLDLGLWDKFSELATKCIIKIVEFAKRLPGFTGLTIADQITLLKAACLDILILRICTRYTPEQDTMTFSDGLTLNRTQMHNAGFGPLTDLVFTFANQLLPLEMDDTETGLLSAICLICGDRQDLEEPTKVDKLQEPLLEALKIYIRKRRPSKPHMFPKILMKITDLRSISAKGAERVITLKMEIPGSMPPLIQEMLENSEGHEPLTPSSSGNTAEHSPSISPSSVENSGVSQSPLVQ
human Peroxisome Proliferator-activated Receptor delta (PPARd), PPARD (gene 5467), sequence (Q03181 whole entry, looked up, the tested form may be a part): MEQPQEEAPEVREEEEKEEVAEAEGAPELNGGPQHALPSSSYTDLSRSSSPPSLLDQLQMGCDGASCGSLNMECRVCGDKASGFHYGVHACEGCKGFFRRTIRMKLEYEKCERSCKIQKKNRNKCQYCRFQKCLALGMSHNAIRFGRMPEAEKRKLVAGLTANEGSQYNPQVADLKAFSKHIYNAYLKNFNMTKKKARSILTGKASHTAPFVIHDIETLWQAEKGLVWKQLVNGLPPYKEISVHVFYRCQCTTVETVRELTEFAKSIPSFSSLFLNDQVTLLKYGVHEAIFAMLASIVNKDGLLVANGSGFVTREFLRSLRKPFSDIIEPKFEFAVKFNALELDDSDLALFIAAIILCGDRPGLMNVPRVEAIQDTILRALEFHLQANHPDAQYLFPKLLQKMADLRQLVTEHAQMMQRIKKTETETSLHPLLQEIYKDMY
Peroxisome proliferator-activated receptor gamma (Homo sapiens), sequence (P37231 whole entry, looked up, the tested form may be a part): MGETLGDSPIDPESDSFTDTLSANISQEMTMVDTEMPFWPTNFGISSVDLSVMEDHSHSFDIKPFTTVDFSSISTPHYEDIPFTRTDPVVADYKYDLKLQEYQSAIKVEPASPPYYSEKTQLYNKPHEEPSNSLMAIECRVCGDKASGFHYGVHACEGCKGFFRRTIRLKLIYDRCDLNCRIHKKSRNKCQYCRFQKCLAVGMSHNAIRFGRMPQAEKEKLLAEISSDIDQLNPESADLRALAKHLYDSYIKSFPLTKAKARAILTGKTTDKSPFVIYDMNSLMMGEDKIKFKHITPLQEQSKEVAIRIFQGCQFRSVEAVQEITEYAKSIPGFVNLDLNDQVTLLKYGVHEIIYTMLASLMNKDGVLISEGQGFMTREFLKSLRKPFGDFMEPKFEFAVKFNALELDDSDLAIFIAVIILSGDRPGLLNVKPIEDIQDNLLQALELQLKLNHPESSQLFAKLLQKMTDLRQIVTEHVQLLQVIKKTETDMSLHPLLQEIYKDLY
human Retinoic Acid Receptor gamma (RARg), RARG (gene 5916), sequence (P13631 whole entry, looked up): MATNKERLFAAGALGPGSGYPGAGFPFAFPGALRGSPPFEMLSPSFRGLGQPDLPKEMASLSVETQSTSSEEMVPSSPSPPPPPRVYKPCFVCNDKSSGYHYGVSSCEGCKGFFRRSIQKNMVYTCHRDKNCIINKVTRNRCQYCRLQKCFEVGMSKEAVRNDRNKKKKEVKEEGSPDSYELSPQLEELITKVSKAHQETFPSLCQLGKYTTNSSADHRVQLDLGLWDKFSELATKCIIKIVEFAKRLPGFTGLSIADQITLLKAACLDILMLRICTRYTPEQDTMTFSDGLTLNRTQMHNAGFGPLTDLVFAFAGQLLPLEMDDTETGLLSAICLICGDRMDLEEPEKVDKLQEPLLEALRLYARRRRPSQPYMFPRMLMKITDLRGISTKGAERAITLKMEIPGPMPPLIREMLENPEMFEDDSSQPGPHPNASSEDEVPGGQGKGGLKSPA

O=C(O)C(F)(F)C(F)(F)C(F)(F)C(F)(F)C(F)(F)C(F)(F)C(F)(F)C(F)(F)C(F)(F)C(F)(F)C(F)(F)C(F)(F)F
inactive: [1] | [2] | [3] | [4] | [5] | [6] | [8] | [9] | [10] | [11] | [12] | [13] | [14] | [15] | [17] | [18] | [19]
active: [7] 143 µM | [11] 9.18 µM | [16] 20.6 µM and 6.79 µM

OCC(F)(F)C(F)(F)C(F)(F)C(F)(F)C(F)(F)C(F)(F)F
inactive: [1] | [2] | [3] | [4] | [6] | [8] | [9] | [10] | [11] | [12] | [20] | [15] | [18]
active: [5] 225 µM | [7] 257 µM | [20] 46.4 µM | [16] 52.3 µM and 30 µM

O=S(=O)(OCCOC(F)(F)F)C(F)(F)F
inactive: [1] | [2] | [3] | [4] | [5] | [6] | [7] | [8] | [9] | [10] | [11] | [12] | [13] | [14] | [16] | [18]

O=S(=O)(O)C(F)(F)C(F)(F)C(F)(F)C(F)(F)C(F)(F)C(F)(F)C(F)(F)F
inactive: [1] | [2] | [3] | [4] | [6] | [7] | [8] | [9] | [10] | [11] | [20] | [14] | [15] | [16] | [18]
active: [5] 42.6 µM and 30.3 µM | [12] 21.7 µM and 24.7 µM | [18] 33.5 µM

FC1CC(F)(F)C(F)(F)C1(F)F (stereo unspecified)
inactive: [1] | [2] | [3] | [4] | [5] | [6] | [7] | [8] | [9] | [10] | [11] | [12] | [20] | [14] | [15] | [16] | [17]

O=C(O)C(F)(OC(F)(F)C(F)(OC(F)(F)C(F)(F)C(F)(F)F)C(F)(F)F)C(F)(F)F (stereo unspecified)
active: [12] 108 µM
inactive: [1] | [2] | [3] | [4] | [5] | [6] | [7] | [8] | [9] | [10] | [11] | [12] | [13] | [14] | [15] | [16] | [18]
